Source: PubChem BioAssay (Tox21)
Inconclusive results are not listed. The source made the active and inactive calls. Calls come from the whole dose curve; as a rule, active = well fitted cell-killing curve with a large enough effect in the repeat runs; inconclusive = weak or mixed curves, or effect the other way; inactive = flat fitted curve, though single readings scatter.

test: qHTS assay to identify small molecule antagonists of the retinoid acid receptor (RAR) signaling pathway - cell viability counter screen (AID 1159551); conditions: C3RL4 cells viability, ATP luminescence (CellTiter-Glo), 6 h; series mostly up to 92.4 µM; note: nearly all actives have a fitted effect of over 35% in size
In short: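 Retinol-stimulated (1 uM final) C3RL4 cells, compound 6 h, 37 C; readout CellTiter-Glo luminescence (ATP) after 30 min RT incubation.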
% is set by controls: 0 for no effect and ±100 for the full control effect.

Compound	outcome	activity change, negative = cytotoxicity
Cc1ccnc(NS(=O)(=O)c2ccc(N)cc2)n1	inactive	
Cc1onc(-c2c(Cl)cccc2Cl)c1C(=O)Cl	inactive	
Nc1ccccn1	inactive	
O=C(c1ccccc1)C1(O)CCCCC1	inactive	
CC/C=C\CCOC(C)OCC (centres undefined)	inactive	
CCCO[Si](OCCC)(OCCC)OCCC	inactive	
C[C@H]1C[C@H]2[C@@H]3CCC4=CC(=O)C=C[C@]4(C)[C@H]3C(=O)C[C@]2(C)[C@@]1(O)C(=O)CO	inactive	
Nc1ccn([C@@H]2O[C@H](CO)[C@@H](O)C2O)c(=O)n1 (some centres undefined)	inactive	
NC(=O)Cc1cccc2ccccc12	inactive	
CCCCCCCCCC[N+](C)(C)[O-]	inactive	
C=CCCC(=O)O	inactive	
NC(=O)N[C@@H](CCC(=O)O)C(=O)O	inactive	
Cc1ncc(COP(=O)(O)O)c(C=O)c1O	inactive	
Cc1ccc(-c2ncc(Cl)cc2-c2ccc(S(C)(=O)=O)cc2)cn1	inactive	
COc1ccnc(CS(=O)c2nc3cc(OC(F)F)ccc3[nH]2)c1OC (centres undefined)	inactive	
CCN1C=CN(C)C1C (centres undefined)	inactive	
CC(=O)OCC(=O)[C@@]1(O)[C@H](C)C[C@H]2[C@@H]3CCC4=CC(=O)C=C[C@]4(C)[C@@]3(F)[C@@H](O)C[C@@]21C	inactive	
CCCc1nn(C)c2c(=O)[nH]c(-c3cc(S(=O)(=O)N4CCN(C)CC4)ccc3OCC)nc12	inactive	
[Ca+2]	inactive	
c1coc(CNc2ncnc3nc[nH]c23)c1	inactive	

Compound	outcome	activity change, negative = cytotoxicity
CC1=C(C/C=C(\C)CCC[C@H](C)CCC[C@H](C)CCCC(C)C)C(=O)c2ccccc2C1=O	inactive	
Cc1ccc(-c2ccccc2C#N)cc1	inactive	
CCCCCC(C)N (centres undefined)	inactive	
CN(C)CCCN(C)CCCN(C)C	inactive	
CCCCOC(=O)CCC(C)=O	inactive	
CCOC(=O)COC(=O)c1ccccc1C(=O)OCC	inactive	
Nc1ccn([C@@H]2O[C@H](CO)[C@@H](O)C2(F)F)c(=O)n1	inactive	
CC(=O)Oc1cccc(C)c1	inactive	
COc1ccc2cc1Oc1cc3c(cc1OC)CC[N+](C)(C)[C@H]3Cc1ccc(cc1)Oc1c(OC)c(OC)cc3c1[C@@H](C2)[N+](C)(C)CC3	inactive	
CC[N+](C)(CC)CCOC(=O)C1c2ccccc2Oc2ccccc21	inactive	
C=C(C)C(=O)OCC(O)CO (centres undefined)	inactive	
C[C@@H]1C[C@H]2[C@@H]3C[C@H](F)C4=CC(=O)C(Cl)=C[C@]4(C)[C@@]3(F)[C@@H](O)C[C@]2(C)[C@@]1(O)C(=O)CO	inactive	
CCN[C@@H]1C[C@H](N)[C@@H](OC2OC(CN)=CCC2N)[C@H](O)[C@H]1O[C@H]1OC[C@](C)(O)[C@H](NC)[C@H]1O (some centres undefined)		2.69% [at 0.349 µM] (inactive)
C[C@@H]1CCC[C@H](C)N1	inactive	
CCN[C@H]1C[C@H](C)S(=O)(=O)c2sc(S(N)(=O)=O)cc21	inactive	
C1CCC2=NCCCN2CC1	inactive	
CC[N+](CC)(CC)CCOc1cccc(OCC[N+](CC)(CC)CC)c1OCC[N+](CC)(CC)CC	inactive	
C[N+](C)(CCOc1ccccc1)Cc1cccs1	inactive	
CCC(=O)OCc1ccccc1	inactive	
